Compound activity (PubChem BioAssay)
Compounds with a hit are over-represented: about 2.9% of the library has one in this group of screens.
SNCA viab count – GF-AFC viability counterscreen for inhibitors of alpha-synuclein gene (SNCA) expression | Potency, µM (series often up to 57.1 µM), for the others: at the top dose activity change, negative = cytotoxicity, most hits filed as cytotoxic | AID 1671193, 2021 | 0.12% of 150,000 active | HEK-293-SNCA-luc viability, GF-AFC fluorescence, 24 h;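 note: potency is the fitted concentration of half-maximal effect; 0% = DMSO-treated cells and -100% = medium-only wells without cells; nearly all actives have a fitted effect of over 30% in size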
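Cytotoxicity counterscreen: after 24 h compound treatment of genome-edited SNCA-luciferase HEK-293 cells, live-cell protease substrate GF-AFC read by fluorescence after 30 min; activity scaled between DMSO (0%) and medium-only (-100%), curves Hill-fitted.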
SNCA expr inh – Primary qHTS assay for inhibitors of alpha-synuclein gene (SNCA) expression | AID 1671194, 2021 | Potency, µM (top dose mostly 57.2 µM), inactives show at the top dose activity change, negative = inhibition, actives largely listed as inhibitors | HEK-293 SNCA-luciferase knock-in, luminescence, 24 h | 0.17% of 140,000 active;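 note: potency is the fitted concentration of half-maximal effect; plate controls were DMSO cells for no effect and cell-free wells for full effect; nearly all actives have a fitted effect of over 45% in size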
IP6K1 inh – Primary qHTS assay for small molecule inhibitors of Inositol hexaphosphate kinase 1 (IP6K1) | Inositol hexakisphosphate kinase 1 (Homo sapiens), Q92551 | IP6K1 kinase, ADP-Glo luminescence, 2 h; active compounds read low | activity change, % (series mostly up to about 58 µM) | 0.81% of 140,000 active | AID 1645851, 2021; in the data active = activity change below about -25%; note: % is set by controls: 0 for no effect and ±100 for the full control effect
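ADP-Glo luminescence measures ADP made by human IP6K1 during a 2 h RT reaction with ATP/IP6 (mix at 1.3 mM/130 uM); top library doses 57.5 and 19.1 uM final.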
KDM5B inh – Primary screen for KDM5B Histone Demethylases FDH-coupled qHTS; Lysine-specific demethylase 5B (Homo sapiens), Q9UGL1; KDM5B demethylase, FDH-coupled NADH fluorescence (FDH is formaldehyde dehydrogenase); Potency, µM (titrated, usually from 57.7 µM), hits mostly inhibitors; 2.6% of 220,000 active; note: potency is the fitted concentration of half-maximal effect; 0% is about no effect; nearly all actives have a fitted effect of over 70% in size
Target sequence (Q9UGL1 whole entry, looked up): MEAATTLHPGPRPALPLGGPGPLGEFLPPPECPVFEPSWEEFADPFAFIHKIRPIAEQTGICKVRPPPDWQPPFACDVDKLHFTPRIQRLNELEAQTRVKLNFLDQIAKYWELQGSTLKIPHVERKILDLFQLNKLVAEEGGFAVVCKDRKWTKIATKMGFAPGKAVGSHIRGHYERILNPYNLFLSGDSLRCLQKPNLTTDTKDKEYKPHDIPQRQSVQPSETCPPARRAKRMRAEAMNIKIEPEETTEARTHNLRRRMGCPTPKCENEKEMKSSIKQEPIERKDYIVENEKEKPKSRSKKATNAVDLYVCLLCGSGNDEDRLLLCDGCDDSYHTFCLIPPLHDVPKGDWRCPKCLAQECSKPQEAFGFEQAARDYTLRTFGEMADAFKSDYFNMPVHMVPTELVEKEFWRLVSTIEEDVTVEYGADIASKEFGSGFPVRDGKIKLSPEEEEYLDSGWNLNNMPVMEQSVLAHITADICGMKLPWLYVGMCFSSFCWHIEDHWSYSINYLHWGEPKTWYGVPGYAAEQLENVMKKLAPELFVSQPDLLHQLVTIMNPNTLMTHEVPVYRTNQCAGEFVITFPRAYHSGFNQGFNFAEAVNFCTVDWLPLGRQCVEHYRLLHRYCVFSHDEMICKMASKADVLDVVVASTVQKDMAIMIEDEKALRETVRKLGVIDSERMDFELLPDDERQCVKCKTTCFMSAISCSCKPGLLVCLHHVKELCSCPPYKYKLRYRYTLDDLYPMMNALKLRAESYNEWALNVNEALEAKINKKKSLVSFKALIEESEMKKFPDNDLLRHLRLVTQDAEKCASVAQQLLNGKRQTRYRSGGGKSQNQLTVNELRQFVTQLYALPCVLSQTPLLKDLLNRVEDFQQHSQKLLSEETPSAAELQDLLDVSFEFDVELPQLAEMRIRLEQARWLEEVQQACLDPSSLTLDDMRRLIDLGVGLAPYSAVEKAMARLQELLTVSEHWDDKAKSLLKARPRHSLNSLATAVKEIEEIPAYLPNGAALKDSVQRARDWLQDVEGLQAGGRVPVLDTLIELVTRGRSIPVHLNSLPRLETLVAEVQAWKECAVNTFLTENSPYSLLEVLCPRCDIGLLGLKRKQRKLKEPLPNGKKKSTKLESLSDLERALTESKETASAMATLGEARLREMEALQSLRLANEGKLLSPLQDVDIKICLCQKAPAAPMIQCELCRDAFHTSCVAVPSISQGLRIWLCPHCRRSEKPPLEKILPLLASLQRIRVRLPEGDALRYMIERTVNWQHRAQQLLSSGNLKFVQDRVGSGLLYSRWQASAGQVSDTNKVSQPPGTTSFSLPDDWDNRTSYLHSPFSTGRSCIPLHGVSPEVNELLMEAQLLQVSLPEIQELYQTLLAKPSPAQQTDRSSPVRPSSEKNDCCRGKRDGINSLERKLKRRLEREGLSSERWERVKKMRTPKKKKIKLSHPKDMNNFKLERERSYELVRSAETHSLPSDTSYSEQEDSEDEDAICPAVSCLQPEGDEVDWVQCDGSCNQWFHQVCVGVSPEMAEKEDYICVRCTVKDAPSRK
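Coupled FDH/NAD⁺ fluorescence readout. KDM5BΔAP 200 nM final; compound titration, 10 min RT preincubation; substrate mix 12.5 µM H3K4me3, 25 µM 2-OG, 50 µM Fe(II), 100 µM ascorbate, 0.25 mM NAD⁺, 0.25 U/mL FDH; ΔRFU over 30 min.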
Active calls of the source: *; i = inactive; ? = inconclusive; . = no result shown; [ ] = remark or other dose. Unless noted, calls come from the whole dose curve; as a rule, active = well fitted curve in the direction sought with a large enough effect; inconclusive = small, poorly fitted or top-dose-only effect, or another doubt; inactive = no such curve, though single readings can be large; an effect the other way counts as inactive or inconclusive.

SMILES | SNCA viab count | SNCA expr inh | IP6K1 inh | KDM5B inh
Cc1noc(C)c1CCCNC(=O)c1ccc(N2CCN(CC3CC3)CC2)nc1 | -4% | 1% | 6 | 28µM*
Fc1ccc(-c2nnc3ccc(NCCc4ccccn4)nn23)nc1 | 10%[87.6 µM] | -15%[87.6 µM] | -20 | 40µM*
Cc1nc2ncccn2c1C(=O)N1CCNCC(C(=O)O)C1 (centres undefined) | -5% | -3% | -6 | 22µM*
Cc1ccc(NC(=O)CSc2ccc3ccccc3n2)cc1 | . | . | . | i
Cc1c(O)nc(SCC(=O)Nc2cccc(C(F)(F)F)c2)n(-c2ccccc2)c1=O | . | . | . | i
Cc1ccc2nc(-c3ccsc3)c(Nc3ccc(C(C)C)cc3)n2c1 | 4% | 4% | 22 | i
CN(C)c1ccc(C(=O)NCC2CCN(c3cc(-c4ccc(F)cc4)[nH]n3)CC2)cc1 | -21% | -14% | 5 | ?
CCc1nc2c(c(-c3ccc(OC)cc3)n1)CCN(Cc1cncs1)CC2 | -2% | ? | -2 | i
CCOC(=O)C1(Cc2ccccc2F)CCCN(C(=O)c2ccc(-n3ccnc3)cc2)C1 (centres undefined) | -3% | 0% | 9 | i
COc1cc2nc(Cl)nc(N)c2cc1OC | -10%[23.9 µM] | -19%[25.6 µM] | 8 | .
COc1ccc(Cl)cc1NC(=O)Cn1c(N2CCCCC2)nc(C)c(C)c1=O | 9% | -1% | 13 | 20µM*
CCOc1ccccc1CN1CCN(C(=O)c2ccccn2)CC1CCO (centres undefined) | -9% | 10% | -3 | 20µM*
Cc1ccc(C(=O)NCc2nnc3cc(-c4nc(C5CC5)no4)ccn23)cc1 | -3% | -6% | -2 | ?
Cc1cc(C(=O)N[C@@H]2C[C@H](Cn3cc(CN(C)C)nn3)[C@@H](O)[C@H]2O)c(C)o1 | -3%[87.6 µM] | 3%[87.6 µM] | 2 | ?
CC(=O)Nc1cc(C(=O)N2CCC(C)CC2)c2ccc(C)nc2c1 | -9% | ? | 12 | 22µM*
Cc1nn(-c2ccccc2)c2c1C(C(C)C)N(C1CCN(C(=O)NC3CCCC3)CC1)C2=O (centres undefined) | . | . | 18 | .
CC(C)Nc1ncc(C(=O)NC2CC(=O)N(Cc3cccc(F)c3)C2)cn1 (centres undefined) | 2% | ? | 21 | 22µM*
CCc1ccccc1NC(=O)c1cc2c(N3CCSCC3)nc(C)cn2n1 | 3% | -11% | -18 | 28µM*
O=C(c1nnn2cc(-c3ccc(F)cc3)[nH]c(=O)c12)N1CCOCC1 | 4% | ? | 5 | 32µM*
COc1ccccc1CNC(=O)C1CCCN1c1nccc(Nc2ccccc2F)n1 (centres undefined) | -9%[12.5 µM] | ? | -4 | .
CCCNC(=O)N1CCN2C(=O)c3cc(-c4cccc(C(F)(F)F)c4)ccc3NC(=O)[C@@H]2C1 | -9% | -22% | 2 | 32µM*
COc1ccc(CN(C)C(=O)Cn2nnnc2CN2CCOCC2)c2cccnc12 | 2% | 2% | -2 | 22µM*
CC(CO)Nc1ncnc2c1CN(C1CCCNC1)C(=O)CN2C (centres undefined) | 1% | 6% | -5 | ?
CCc1noc(-c2nc(-c3ccccc3F)no2)n1 | 2% | 43% | -20 | i
CC(=O)N1C[C@H](NC(=O)c2cc3c(n(C)c2=O)CCCC3)[C@@H](C2CC2)C1 | 9% | 1% | 20 | 28µM*
SMILES | SNCA viab count | SNCA expr inh | IP6K1 inh | KDM5B inh
CC(C)[C@@H](CO)NC(=O)[C@H](NC(=O)C(c1ccccc1)c1ccccc1)c1ccccc1 | . | . | . | i
O=C(NCc1cccnc1)c1nc(-c2cccc(F)c2)c2cnccn12 | 6% | 1% | 4 | 22µM*
CCC(C)NC(=O)c1ccc(-c2ccc(N3CCSCC3)nc2)cc1 (centres undefined) | 0% | 10% | 1 | ?
Cc1cc(C)c(CNC(=O)c2cc(-c3ccccc3C)cc3c2OCCN3C(C)C)c(=O)[nH]1 | -18% | ? | -9 | 32µM*
Cn1ccc2c(C(=O)NCc3cccnc3)nc(-c3cccc(O)c3)cc21 | -21%[87.6 µM] | 26%[87.6 µM] | 8 | 40µM*
C#CCNC(=O)C[C@@H]1c2nc(NC(=O)c3ccc(C(C)(C)C)cc3)sc2C[C@@H]2[C@](C)(CO)[C@H](O)CC[C@]21C | 5% | 5% | -4 | 32µM*
CCN(CC(=O)NC(=O)NCC(F)(F)F)Cc1cccc(C)c1 | . | . | . | i
Cc1noc(-c2ccn3c(CNC(=O)c4ccncc4)nnc3c2)n1 | 6% | 13% | 11 | i
